# Screening data: PubChem, National Center for Advancing Translational Sciences (NCATS)
# NS1 function inh: qHTS Assay for Inhibitors of Influenza NS1 Protein Function | hit rate 0.4% among 270,000 | Potency, µM (titrated, usually from 46.1 µM), inactives show at the highest dose activity, positive = more growth; calls by dose curve; note: actives are rising curves; nearly all actives have a fitted effect of over 50% in size
#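 Growth recovery, yeast-based: influenza A NS1 expressed in S. cerevisiae causes slow growth, and suppressors are detected by OD600. The parent strain without NS1 is used as positive control.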
# LmPK inh: qHTS Assay for Inhibitors of Leishmania Mexicana Pyruvate Kinase (LmPK). Q27686. purified LmPK, Kinase-Glo ATP luminescence, 1 h. Potency, µM (top dose mostly 57.5 µM), for the others: at the top dose activity change, negative = inhibition, hits mostly inhibitors. hit rate 0.37% among 290,000; note: % is set by controls: 0 for no effect and ±100 for the full control effect
# Target sequence (Q27686 whole entry, looked up): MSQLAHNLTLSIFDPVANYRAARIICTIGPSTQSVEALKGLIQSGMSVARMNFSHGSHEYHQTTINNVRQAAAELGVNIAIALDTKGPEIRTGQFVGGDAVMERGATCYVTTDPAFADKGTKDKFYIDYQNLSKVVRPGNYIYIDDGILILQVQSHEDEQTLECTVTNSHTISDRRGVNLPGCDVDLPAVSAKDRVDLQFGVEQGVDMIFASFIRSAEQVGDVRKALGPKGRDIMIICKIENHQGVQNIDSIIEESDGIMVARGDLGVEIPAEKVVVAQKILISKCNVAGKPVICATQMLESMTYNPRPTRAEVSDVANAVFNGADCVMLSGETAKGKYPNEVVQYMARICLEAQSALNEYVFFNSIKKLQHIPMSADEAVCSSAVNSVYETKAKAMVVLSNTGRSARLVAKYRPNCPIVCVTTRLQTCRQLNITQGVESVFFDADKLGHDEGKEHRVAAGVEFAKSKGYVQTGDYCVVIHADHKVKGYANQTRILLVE
#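 0.1 nM LmPK, 0.5 mM PEP, 0.1 mM ADP; 50 mM imidazole pH 7.2, 7 mM MgCl2, 50 mM KCl; 1 h RT. Kinase-Glo luminescence readout, normalized to no-enzyme (full inhibition) and uninhibited wells.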
# Tb PYK inh: qHTS of Trypanosoma Brucei Inhibitors. Potency, µM (top dose mostly 76.8 µM), for inactives: at the top dose activity, negative = inhibition, usual class: inhibitors. pyruvate kinase (Trypanosoma brucei), Q57TT1. TbPYK enzyme, Kinase-Glo Plus ATP luminescence, 45 min. AID 624173, 2012. hit rate 0.12% among 410,000; note: % is set by controls: 0 for no effect and ±100 for the full control effect; nearly all actives have a fitted effect of over 50% in size
#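 Luminescent Kinase-Glo Plus end-point after 45 min room-temperature reaction of T. brucei pyruvate kinase started with 130 uM ADP (final). Buffer TEA 50 mM pH 7.2 with KCl, MgCl2, BSA, Tween-20; titration-based qHTS with fitted concentration-effect curves.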
# RE007 growth inh: qHTS Assay for Inhibitors of the HIV-1 protein Vpr | S. pombe RE007 Vpr strain, BacTiter-Glo ATP luminescence, 24 h | Potency, µM (titrated, usually from 92.2 µM), inactives show at the top dose activity change, negative = less growth, usual class: inhibitors | hit rate 0.21% among 360,000; active = well fitted falling curve with a large enough effect; inconclusive = small, poorly fitted or top-dose-only effect; inactive = no such curve, though single readings can be large or run the other way; note: % is set by controls: 0 for no effect and ±100 for the full control effect; nearly all actives have a fitted effect of over 50% in size
#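 Fission yeast strain RE007, carrying one chromosomally integrated HIV-1 vpr copy, was seeded at OD 0.01 in PMG+AL medium with 23 nL pinned compound. After 24 h at 30 °C and 99% humidity, viability was read by BacTiter-Glo luminescence.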
# Active calls of the source: *; ? = inconclusive; . = not tested or not shown; ! = not active in a repeat; [ ] = remark or other dose. The list is not random: actives were taken first. Their share in the collection is about 0.77%. Unless noted, calls come from the whole dose curve; as a rule, active = well fitted curve in the direction sought with a large enough effect; inconclusive = small, poorly fitted or top-dose-only effect, or another doubt; inactive = no such curve, though single readings can be large; an effect the other way counts as inactive or inconclusive. Potency is the fitted concentration of half-maximal effect.
SMILES,NS1 function inh,LmPK inh,Tb PYK inh,RE007 growth inh
N#CC1(NC(=O)COC(=O)c2cc(O)c3ccccc3c2O)CCCCC1,.,.,28.2µM*,?
O=C(Nc1nc(-c2cccs2)cs1)C1=COCCO1,-17.7%,?,-31.3%,35.5µM*
N#CC1=C2SCN(c3ccccc3)CN2C(=O)CC1c1ccccc1Cl (stereo not drawn),-25.6%,2.4%,?,-10.8%
CNC(=O)c1nnsc1S(=O)c1ccc(Cl)cc1 (stereo not drawn),.,-2.8%,-15.1%,35.5µM*
c1ccc2sc(-c3ccncc3)nc2c1,-7.7%,?,-17.4%,1.8%
CCCCCCCCCCCCCCCC(O)C[N+](C)(C)CCO (stereo not drawn),.,.,-13.7%,35.5µM*
CCOC(=O)C1CCN(C2CC(=O)N(c3cccc(Cl)c3)C2=O)CC1 (stereo not drawn),-45.9%,1.2%,-14.9%,10µM*
Cc1nnc(SC2CC(=O)N(c3ccccc3)C2=O)s1 (stereo not drawn),-3.5%,5.0%,-6.2%,39.8µM*
O=C(Nc1ccccn1)c1cc2ccccc2o1,-11.3%,10µM*,?,?
CCCCCSc1nncc(=O)[nH]1,-8.5%,2.6%,-0.6%,18.4%
Cc1ccc(C(=O)Nc2ccc3c(c2)OCO3)o1,-0.8%,17.8µM*,?,?
O=C(C=Cc1cccc(O)c1)c1ccccc1O,.,.,4.0%,25.1µM*
O=C(CN1C(=O)C2CCCCC2C1=O)OCn1nnc2ccccc2c1=O (stereo not drawn),-6.0%,1.7%,1.0%,-2.9%
O=C1c2ccccc2-c2onc3ccc(NCc4ccco4)c1c23,-110.9%,-26.1%,-23.2%,28.2µM*
Cc1ccc(CNc2ccc3c(c2)OCO3)cc1,2.82µM*,-0.6%,-8.4%,-19.8%
C[C@]12O[C@H](C[C@]1(O)CO)n1c3ccccc3c3c4c(c5c6ccccc6n2c5c31)CNC4=O,.,.,-6.8%,.
CN(C)CCN(Cc1ccccc1)S(=O)(=O)c1ccc(-c2cc(C(F)(F)F)on2)s1,.,.,3.6%,.
COc1ccc(S(=O)(=O)N2CCN(C(=O)c3cccc(S(=O)(=O)N4CCCC4)c3)CC2)cc1,.,.,-0.3%,-1.2%
C=CCn1c(CCSCc2ccc(OC)c(C)c2)n[nH]c1=S,.,3.7%,7.94µM*,8.6%
COc1ccc(/C=N/Nc2ncccc2[N+](=O)[O-])c(OC)c1,.,25.1µM*,?,-8.9%
O=C(c1ccc2c3n(nc2c1)-c1ccc(Cl)cc1CO3)N1CCCCC1,-75.9%,25.1µM*,-18.5%,-16.3%
CCCc1cc(C(=O)Nc2cccc(Cl)c2)no1,-64.9%,22.4µM*,-9.8%,?
O=C(Nc1ccc(N2CCCCC2)cc1)c1ccccc1,0.2%,3.55µM*,-17.2%,?
Cc1sc2nc(CN3CCN(c4ccc(O)cc4)CC3)[nH]c(=O)c2c1C,0.0%,14.1µM*,-28.5%,14.1%
COc1ccc(CSc2nc3ccccc3[nH]2)cc1,-1.7%,15.8µM*,-10.2%,31.6µM*
SMILES,NS1 function inh,LmPK inh,Tb PYK inh,RE007 growth inh
CC(=O)Oc1ccccc1C(=O)C=Cc1cccc([N+](=O)[O-])c1,.,.,7.2%,25.1µM*
O=C(NN1CCCC1)NS(=O)(=O)c1ccc(Cl)cc1,.,.,-7.3%,.
CCOC(=O)N1CCc2c(sc3c2c(=O)n(Cc2ccccc2)c(=O)n3Cc2cccc(Cl)c2)C1,.,.,2.0%,.
O=C(N/N=C/c1ccc(N2CCCCC2)o1)c1ccccc1,15.0%,-12.6%,22.4µM*,-8.6%
Cc1cccc(-n2c(CNC(=O)c3ccc(S(=O)(=O)N4CCCC4)cc3)n[nH]c2=S)c1,3.9%,-10.0%,14.1µM*,2.3%
CCc1ccc(C(=O)COC(=O)c2cccs2)cc1,-62.6%,15.8µM*,-15.4%,.
COc1ccc(/C(C)=N/NS(=O)(=O)c2ccccc2)c(OC)c1,.,7.3%,0.6%,-2.9%
Oc1ccc(-c2n[nH]c(=S)n2Cc2ccco2)cc1,-3.8%,11.2µM*,?,-8.2%
O=C(c1ccc(-c2nc3ccccc3s2)s1)N1CCOCC1,.,14.1µM*,?,?
C(=N\c1nc2ccccc2[nH]1)/c1cccs1,-3.3%,14.1µM*,-6.2%,-11.6%
COc1ccc(N2C(=O)/C(=C/C=C/c3ccccc3[N+](=O)[O-])C(=O)NC2=S)cc1,.,-2.0%,20µM*,-8.3%
O=C1N(Cc2cccc(C(F)(F)F)c2)c2ccccc2S(=O)(=O)N1c1cccc(Cl)c1,.,.,-4.2%,.
O=C(O)c1ccccc1SC1CC(=O)N(c2ccccc2)C1=O (stereo not drawn),-43.3%,-3.2%,1.4%,10µM*
N#C/C(=C/c1ccc(N2CCCCCC2)o1)c1ccc(Cl)cc1,-120.2%,-1.2%,?,25.1µM*
N/C(=N\OC(=O)/C=C/c1ccccc1)c1ccccn1,-10.3%,12.6µM*,-26.6%,-22.7%
Cc1ccc(C(=O)Nc2ccc(N3CCCCC3)cc2)cc1,.,.,-5.5%,.
COc1cc(S(=O)(=O)NCCc2c(C)[nH]c3ccccc23)c(C)cc1C,.,.,-0.1%,.
CCOc1ccc2nc(/N=C/c3c(C)[nH]n(-c4ccc(C)cc4)c3=O)sc2c1,-16.0%,14.1µM*,-33.0%,12.6µM*
O=C(O)c1cccc(COc2ccccc2Cl)c1,-90.8%,14.1µM*,-17.3%,-10.1%
Cc1cc2c(C(C)C)c(O)c(O)c(C=O)c2c(O)c1-c1c(C)cc2c(C(C)C)c(O)c(O)c(C=O)c2c1O,0.355µM*!,6.8%,-11.6%,.
c1nc(NC2CCCCC2)c2[nH]cnc2n1,0.7%,1.1%,.,-0.5%[3.69 µM]
O=c1c2cc(F)ccc2sn1-c1ccccc1,.,.,?,11.2µM*
COc1cccc(Cn2c(=O)c(-c3ccc(F)c(F)c3)nc3cncnc32)c1,.,.,-2.7%,.
CC(C)(C)C(=O)Nc1ccc(C(=O)N/N=C/c2ccccc2OC(=O)c2ccccc2)cc1,-3.6%,2.3%,0.0%,-4.8%
CCOC(=O)C1(Cc2cccc(OC)c2)CCCN(C(=O)c2ccc(OC)o2)C1 (stereo not drawn),14.0%,-4.6%,-0.7%,-10.7%
SMILES,NS1 function inh,LmPK inh,Tb PYK inh,RE007 growth inh
Cc1ccc(C)c(-c2csc(NC(=O)C3=COCCO3)n2)c1,.,.,-1.5%,25.1µM*
Cc1ccc(NC(=O)/C(=C/c2cccc([N+](=O)[O-])c2)NC(=O)C2CCCCC2)cc1,0.8%,4.5%,0.4%,-8.8%
Cc1cc(C)n(-c2nc(C)c(C)c(=O)n2CC(=O)Nc2ccc([N+](=O)[O-])cc2)n1,.,.,4.0%,.
COc1ccc(Br)c(C(=O)OCC(=O)NC2CCCCCCC2)c1,.,.,3.3%,9.4%
O=C(c1ccc(S(=O)(=O)N2CCCC2)cc1)N1CCN(c2cccc(Cl)c2)CC1,10.5%,4.9%,-1.9%,1.1%
CCOC(=O)N1CCC(NC(=O)Cc2ccccc2)CC1,1.5%,-5.7%,0.3%,0.9%
CCOC(=O)c1ccc(N2C(=O)c3[nH]nc(-c4ccccc4)c3C2c2cccs2)cc1 (stereo not drawn),.,.,-2.5%,.
Cc1ccc(NC2=C(Cl)C(=O)c3ccccc3C2=O)cc1,10.7%,-10.6%,-5.7%,-2.1%
CCOC(=O)C1CCCN(C2CC(=O)N(c3ccc(C)cc3)C2=O)C1 (stereo not drawn),-51.9%,-7.9%,0.4%,?
NC(=O)c1ccccc1N/C=C/C(=O)c1ccc(Cl)cc1Cl,-10.2%,15.8µM*,-14.3%,-18.6%
O=C1CC(Sc2nnc(-c3ccccc3)o2)C(=O)N1c1ccccc1 (stereo not drawn),-83.0%,4.1%,-20.5%,15.8µM*
COc1ccc(OCc2nc3ccccc3[nH]2)cc1,-62.4%,17.8µM*,-8.6%,-2.5%
